Data published in ChEMBL document CHEMBL3988442, “University of Dundee, Small-Polar-MMV Screening Library” (2021).
The campaign covered roughly 48,000 compounds. About 13,000 (27%) showed an effect of 50% or more. Some of the results follow.

The compounds below were run on Wolbachia pipientis (assay: Anti-Wolbachia Cell-Based Screen). Conditions: 5 µM.
Format: functional
Set-up: scale not given: in the data most compounds retested in dose-response had high values

Q: With `Cc1nc(C)n(CC2CCCN2Cc2nc(C3CC3)no2)n1` (stereo unspecified) as the compound, how does the “Percent Effect” value read?
A: 2.651%

Q: Which “Percent Effect” value does the source give for `CCC(C)Oc1cc(C(=O)N(c2cccnc2)C(C)C)ccn1` (stereo unspecified) here?
A: -13.41%

Q: With `COCCCNC(=O)C1CCN(CC2(O)CCC(C)CC2)CC1` (stereo unspecified) as the compound, how does the “Percent Effect” value read?
A: -1.754%

Q: How did the “Percent Effect” value turn out when `Cc1ccccc1C(O)CNS(=O)(=O)Cc1cccc(C#N)c1` (stereo unspecified) was run?
A: 1.082%

Q: Which “Percent Effect” value does the source give for `CC[C@H](C)[C@H](NC(=O)Cc1csc(-c2cccc(Cl)c2)n1)C(=O)O` here?
A: -0.2804%

Q: For `Cc1ccc(NCc2ccccc2C#N)cc1-n1cnnn1`, which “Percent Effect” value is on record?
A: 14%

Q: Which “Percent Effect” value does the source give for `CCn1cc(NC(=O)NCc2ccc3c(c2)OCO3)cn1` here?
A: 135.2%

Q: Which “Percent Effect” value does the source give for `O=C(CCc1ccccn1)N1CCCC(n2cncn2)C1` (stereo unspecified) here?
A: 108%

Q: Which “Percent Effect” value does the source give for `O=C(N1CCC(Oc2ccncc2)C1)C1(c2cccc(F)c2)CC1` (stereo unspecified) here?
A: -3.42%

Q: Which “Percent Effect” value does the source give for `CC(C)n1cc(C(=O)NCCCn2ccnc2)c2n[nH]c(=O)c-2c1` here?
A: 123.9%

Q: For `Cc1csc2c(=O)n3c(nc12)CCN(C(=O)c1ccccn1)CC3`, which “Percent Effect” value is on record?
A: 118.3%

Q: How did the “Percent Effect” value turn out when `COc1ccc(S(=O)(=O)NCCCc2ccc(N(C)C)cc2)cc1F` was run?
A: 8.354%

Q: For `CN(CC(F)(F)F)C(=O)CN1CCC(c2cc3ccccc3[nH]2)CC1`, which “Percent Effect” value is on record?
A: -8.939%

Q: With `Cc1ncsc1CCN(C)C(=O)CN1CCCCC1=O` as the compound, how does the “Percent Effect” value read?
A: 17.08%

Q: How did the “Percent Effect” value turn out when `Cc1nn(C)c(C)c1-c1nccnc1CC1CCNCC1` was run?
A: 110.6%

Q: Which “Percent Effect” value does the source give for `COc1cc(CC(O)CO)c(OC)c2c1OCO2` (stereo unspecified) here?
A: 13.41%

Q: Which “Percent Effect” value does the source give for `CCO[C@@H]1CO[C@@]2(CCCN(C(=O)COc3ccccc3OC)C2)C1` here?
A: -3.938%

Q: Which “Percent Effect” value does the source give for `Cc1cc(C(F)(F)F)cc(=O)n1CCn1cc(Cl)cn1` here?
A: -6.58%

Q: With `O=C(Nc1cccc(C(F)F)c1)N[C@@H]1C=C[C@H](CO)C1` as the compound, how does the “Percent Effect” value read?
A: -9.569%

Q: `CCOc1ccc(-c2ccnc(C)n2)cc1C(=O)O` was tested. Which “Percent Effect” value did it give?
A: -6.535%

Q: For `COCCNc1cc(C2CCCNC2)ccn1.Cl` (stereo unspecified), which “Percent Effect” value is on record?
A: 131.3%

Q: `COc1cccc(S(=O)(=O)NC(=O)COc2c(C)cccc2C)c1` was tested. Which “Percent Effect” value did it give?
A: -5.351%

Q: `COCCC1(C(=O)O)CCN(c2cc(C)c3ccccc3n2)CC1` was tested. Which “Percent Effect” value did it give?
A: -3.456%

Q: Which “Percent Effect” value does the source give for `Cc1cc(NCc2cn(C)nc2-c2cccnc2)n(C)n1` here?
A: 80.93%

Q: How did the “Percent Effect” value turn out when `NC(=O)C1CCN(Cc2cccc(NC(=O)c3ccsc3)c2)CC1` was run?
A: -7.959%

Q: For `CC(C)c1nc(CSc2nnc(Cn3cncn3)o2)cs1`, which “Percent Effect” value is on record?
A: -8.133%

Q: With `NC(=O)c1c(NC(=O)CCC(=O)O)sc2c1CCc1ccccc1-2` as the compound, how does the “Percent Effect” value read?
A: 188.5%

Q: `CC(C)NC(=O)Nc1ccc(-c2nc3c([nH]2)CCNC3)cc1` was tested. Which “Percent Effect” value did it give?
A: 8.53%

Q: With `CC(C)N(C)CC(=O)N(C)C(c1cccc(F)c1)c1ccccn1` (stereo unspecified) as the compound, how does the “Percent Effect” value read?
A: 102.7%

Q: `O=c1cc(Cn2cncn2)nc2n1CCCN(Cc1ccco1)C2` was tested. Which “Percent Effect” value did it give?
A: -4.032%

Q: How did the “Percent Effect” value turn out when `Cc1cnc2n(c1=O)CC(C(=O)NC1CC1)CS2` (stereo unspecified) was run?
A: -10.47%

Q: How did the “Percent Effect” value turn out when `N#Cc1cccnc1NCCNC(=O)N1CCCC(N2CCCC2)C1` (stereo unspecified) was run?
A: 15.17%

Q: For `Cc1c(NC(C)C(C)C)cccc1C(=O)NCc1ccnn1C` (stereo unspecified), which “Percent Effect” value is on record?
A: 9.043%

Q: `CCN(CC)CC[C@H]1CN(C(=O)c2ccc(F)cc2)CC[C@H]1CC(=O)O` was tested. Which “Percent Effect” value did it give?
A: 0.9693%

Q: Which “Percent Effect” value does the source give for `COCC1CN(C(=O)c2ccnnc2)Cc2ncnn2C1` (stereo unspecified) here?
A: 0.09306%

Q: For `CCS(=O)(=O)N1CCC2(CC(=O)N(c3cncnc3)C2)C1` (stereo unspecified), which “Percent Effect” value is on record?
A: -9.187%

Q: How did the “Percent Effect” value turn out when `CC1(C)CN=C(N2CCN(CC3CCCCO3)CC2)S1` (stereo unspecified) was run?
A: 87.51%

Q: For `CC(C)c1cc(C(=O)N2CCNCC2C(=O)NCc2ccncc2)on1` (stereo unspecified), which “Percent Effect” value is on record?
A: -12.97%

Q: `CCC(C(=O)N(Cc1ccccn1)C1CCCCC1)n1cccn1` (stereo unspecified) was tested. Which “Percent Effect” value did it give?
A: 5.317%

Q: With `Cc1nc(C)c(CN2CCOC(CNc3cccnn3)C2)s1` (stereo unspecified) as the compound, how does the “Percent Effect” value read?
A: 87.52%

Q: Which “Percent Effect” value does the source give for `COc1ccc(NC(=O)CSc2nc(C)cc(C)n2)cn1` here?
A: 9.531%

Q: Which “Percent Effect” value does the source give for `CCc1n[nH]c(C2CN(C(=O)Cn3ccccc3=O)CCO2)n1` (stereo unspecified) here?
A: 10.71%

Q: With `NCC1CN(c2nc(-c3ccccc3)nc3c2CCNCC3)CCO1` (stereo unspecified) as the compound, how does the “Percent Effect” value read?
A: 2.56%

Q: How did the “Percent Effect” value turn out when `CC(=O)c1cc(CN2C[C@@H](N(C)C)[C@H](C(C)C)C2)cs1` was run?
A: 13.8%

Q: With `CC1CN(CC(=O)NC(=O)NCc2cccs2)CCN1CC(F)(F)F` (stereo unspecified) as the compound, how does the “Percent Effect” value read?
A: 103.7%

Q: With `COc1cc(N2CCC3(CC2)CN(C)C(=O)CO3)ncn1` as the compound, how does the “Percent Effect” value read?
A: 113.9%

Q: `COc1ccnc(C(=O)N2CCCC(c3noc(C)n3)C2)c1` (stereo unspecified) was tested. Which “Percent Effect” value did it give?
A: -1.667%

Q: With `Cl.Cn1ccnc1CNC(=O)c1ccnc(C2CCNCC2)c1` as the compound, how does the “Percent Effect” value read?
A: 112.8%

Q: For `CCc1cnccc1C(=O)NC1CCN(Cc2ccccc2F)CC1`, which “Percent Effect” value is on record?
A: 94.68%

Q: `Cc1cccc(OC2CCN(S(=O)(=O)Cc3cccc(F)c3)CC2)n1` was tested. Which “Percent Effect” value did it give?
A: -8.664%

Q: How did the “Percent Effect” value turn out when `CC(NC(=O)NCCCOc1ccccc1F)c1nncn1C` (stereo unspecified) was run?
A: 6.488%

Q: `COc1ccc2c(C)c(C(=O)NC3CCN(S(C)(=O)=O)CC3)oc2c1` was tested. Which “Percent Effect” value did it give?
A: 1.038%

Q: `CC(C)N(C)Cc1cnc2n1CCN(C(=O)Cc1cccs1)C2C.O=C(O)C(F)(F)F` (stereo unspecified) was tested. Which “Percent Effect” value did it give?
A: 0.7731%

Q: `CC(C)C(NCc1ccc(Cn2cncn2)cc1)c1ccc(F)cn1` (stereo unspecified) was tested. Which “Percent Effect” value did it give?
A: 90.96%

Q: `CCNc1cc2c(nn1)CCN(C(=O)C1COc3ccccc3C1)C2` (stereo unspecified) was tested. Which “Percent Effect” value did it give?
A: 3.402%

Q: Which “Percent Effect” value does the source give for `O=C(c1cc2c(s1)CCOC2)N1CCCCC1Cn1cccn1` (stereo unspecified) here?
A: 96.86%

Q: Which “Percent Effect” value does the source give for `O=C(O)C(F)(F)F.O=C(c1ccco1)N1CC[C@H]2[C@H]1CC(=O)N2c1cccnc1` here?
A: -20.41%

Q: `O=c1cc(CN2CCCC2)nc2n1CCCN(Cc1ccsc1)C2` was tested. Which “Percent Effect” value did it give?
A: 8.942%

Q: How did the “Percent Effect” value turn out when `COc1ccc(OCc2nc(C(=O)N3CC[C@H](O)[C@@H](O)C3)co2)cc1` was run?
A: -2.37%

Q: How did the “Percent Effect” value turn out when `Cc1ncccc1OC1(C(=O)NCCNc2ccccc2)CCNCC1` was run?
A: -10.51%

Q: With `Cc1ccc(C(C(=O)O)N2CCCN(Cc3ccccn3)CC2)c(F)c1` (stereo unspecified) as the compound, how does the “Percent Effect” value read?
A: -1.838%

Q: With `Cc1cc(C)n(CC(C)NC2CCN(Cc3cccnc3)CC2)n1` (stereo unspecified) as the compound, how does the “Percent Effect” value read?
A: -17.52%

Q: How did the “Percent Effect” value turn out when `COC(=O)N1CCCN(C(=O)NC2CCc3ccccc3C2)CC1` (stereo unspecified) was run?
A: -2.418%

Q: With `Cc1ccccc1Oc1ncccc1CNS(=O)(=O)N(C)C` as the compound, how does the “Percent Effect” value read?
A: -17.53%

Q: `CCc1noc(C)c1C(=O)N1CCCC1Cn1nc(C)cc1C` (stereo unspecified) was tested. Which “Percent Effect” value did it give?
A: -1.879%

Q: How did the “Percent Effect” value turn out when `Cc1noc(C2CCN(C(=O)CN(C)c3ccc(Cl)cn3)CC2)n1` was run?
A: -9.214%
